# Measured values reported in PubChem BioAssay (EPA / NIEHS).
# Calls of active or inactive are those of the source. How the source made its calls: active means hit-call score of the fitted dose curve at least 0.9, where 1 is the maximum; inactive means score below 0.9.
# Read-out: Tumor necrosis factor (Homo sapiens) (UniProt P01375)
# Experiment: BSK_LPS_TNFa: BioMAP Diversity Plus: LPS Assay for Tumour Necrosis Factor alpha (TNFa) Biomarker Activity (AID 2283085)
# Settings: primary human HUVEC with PBMC; actives raise or lower the signal
# Protocol: BSK_LPS is a cell-based, multiplexed-readout assay that uses umbilical vein endothelium and peripheral blood mononuclear cells, a human vascular primary cell co-culture, with measurements taken at 24 hours after chemical dosing in a 96-well plate.BSK_LPS_TNFa is an assay component measured in the BSK_LPS assay. It measures TNF-a antibody related to regulation of gene expression using ELISA technology.Data from the assay component BSK_LPS_TNFa was analyzed into 1 assay endpoint. This assay endpoint, BSK_LPS_TNFa, was analyzed with bidirectional fitting relative to DMSO as the negative control and baseline of activity. Using a type of binding reporter, gain or loss-of-signal activity can be used to understand changes in the signaling as they relate to the gene TNF. Furthermore, this assay endpoint can be referred to as a primary readout, because this assay has produced multiple assay endpoints where this one serves a signaling function. To generalize the intended target to other relatable targets, this assay endpoint is annotated to the cytokine intended target family, where the subfamily is inflammatory factor.
# The levels of cell surface (or secreted, indicated by the prefix "s") biomarker endpoints were measured by ELISA. Overt cytotoxicity to cells in confluent adherent cultures (all systems other than the BT system) was assessed by measuring total protein levels using sulforhodamine B (SRB) staining in parallel cultures at the time of biomarker measurements, indicated as SRB endpoints. For proliferation assays for adherent cell types, individual cell types are cultured at sub-confluence and relative cell numbers quantified by SRB staining at time points optimized for each system (48 h: 3C and CASM3C systems; 72 h: BT and HDF3CGF systems; 96 h: SAg system). SRB was performed by staining cells with 0.1% SRB after fixation with 10% TCA and reading wells at 560 nm.Viability and proliferation of PBMC (T cells) was quantified by Alamar Blue reduction for the SAg and BT systems. For PBMC viability (referred to as PBMC Cytotoxicity within the assay endpoint names), cells were plated (75,000/well in a 96-well plate) and then chemical samples added for 1 h before addition of activators, SEB and TSST-1 (20 ng/mL final concentration each). Cells were incubated for 90 h. Then, Alamar Blue (20 uL/well) (Invitrogen, Cat DAL1100) was added for 6 h, and the plates were read with a fluorescence microplate reader at 546/580 nm (excitation/emission). For PBMC proliferation, cells were plated and activated as above but incubated for only 16 h prior to addition of Alamar Blue. Plates were read after 6 h.
# Tumor necrosis factor (Homo sapiens), sequence (P01375 whole entry, looked up): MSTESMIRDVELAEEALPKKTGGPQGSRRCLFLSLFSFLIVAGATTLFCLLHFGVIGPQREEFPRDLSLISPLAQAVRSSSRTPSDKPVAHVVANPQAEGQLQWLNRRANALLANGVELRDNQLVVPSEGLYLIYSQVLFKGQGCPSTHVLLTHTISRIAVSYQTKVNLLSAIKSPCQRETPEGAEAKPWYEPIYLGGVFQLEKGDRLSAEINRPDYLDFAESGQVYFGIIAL
SMILES,outcome,AC50
O=C(O)[C@H](O)[C@@H](O)C(=O)O,inactive,
CCc1cccc(CC)c1N,inactive,
OCc1ccccc1,inactive,
COS(C)(=O)=O,inactive,
CCCOc1ccc(S(=O)(=O)N2CCN(CC)CC2)cc1-c1nc2c(CC)n(Cc3ccccn3)nc2c(=O)[nH]1,,3.63 µM (active)
CCCCCCCC1CCC(=O)O1 (stereo not given),inactive,
O=C(NO)C1(NS(=O)(=O)c2ccc(Oc3ccc(F)cc3)cc2)CCOCC1,,3.97 µM (active)
CCN(CC)C(=S)SSC(=S)N(CC)CC,,15.4 µM (active)
NNC(=O)c1ccncc1,inactive,
CC1(C)C(=O)N(Cl)C(=O)N1Cl,inactive,
OCCC(F)(F)C(F)(F)C(F)(F)C(F)(F)F,inactive,
CCn1nc(C)c2c1C(=O)NCC(c1ccc(O)cc1)=N2,,0.78 µM (active)
CCCCN1C(=O)[C@@H]([C@H](O)C2CCCCC2)NC(=O)C12CCN(Cc1ccc(Oc3ccc(C(=O)O)cc3)cc1)CC2,inactive,
Cc1nc(-c2ccccn2)ncc1C(=O)Nn1cc(C)c2cc(F)ccc21,inactive,
FC(F)(F)C(F)(F)C(F)(F)C(F)(F)C(F)(F)C(F)(F)I,inactive,
O=C(O)c1cccc(C(=O)O)c1,inactive,
OCC(CO)(CO)CO,inactive,
CC(C)CC(C)O (stereo not given),inactive,
O=S(=O)(O)c1ccc(N=Nc2c(O)ccc3cc(S(=O)(=O)O)ccc23)cc1,inactive,
CCOc1ccc2[nH]cc(C(=O)NCc3ccccc3)c(=O)c2n1,inactive,

SMILES,outcome,AC50
Cc1nccn1-c1ccc(Sc2cccc(C3(C(N)=O)CCOCC3)c2)cc1,inactive,
Cc1ncc([C@@H](CCCCCCc2ccc3c(n2)NCCC3)CC(=O)O)cn1,inactive,
FC(F)C(F)(F)COCC1CO1 (stereo not given),inactive,
C=CN1CCCC1=O,inactive,
CCCc1ccccc1,inactive,
COCc1nnc(-c2ccc[n+]([O-])c2)n1-c1c(Cl)c(Cl)cc2[nH]c(=O)c(=O)[nH]c12,inactive,
OCCOCCOCCO,inactive,
CCCCCCCCN(C)C,inactive,
CC[C@H](C)C(=O)O[C@H]1C[C@H](O)C=C2C=C[C@H](C)[C@H](CC[C@@H](O)C[C@@H](O)CC(=O)O)[C@H]21,inactive,
CCCCOC(=O)c1ccccc1,inactive,
c1ccc2ncccc2c1,inactive,
CCCCCCCCCCCCCCCCOS(=O)(=O)O,inactive,
O=C(Cl)C(F)(F)C(F)(F)C(F)(F)C(=O)Cl,inactive,
OCc1c[nH]c2ccccc12,inactive,
CCCCCOC(C)=O,,10.1 µM (active)
NC(=O)N1c2ccccc2C=Cc2ccccc21,inactive,
FC(F)=C(F)C(F)(F)C(F)(F)C(F)(F)C(F)(F)C(F)(F)C(F)(F)F,inactive,
CNC(C)=O,inactive,
CCc1ccc(O)c(C(C)(C)C)c1,,36.6 µM (active)
CCCCCCCC/C=C\CCCCCCCC(=O)OC[C@@H](O)[C@H]1OC[C@H](O)[C@H]1O,inactive,
